Measured values taken from the supplement of paper PMC11732987, “Enantioselective OTUD7B fragment discovery through chemoproteomics screening and high-throughput optimisation” (Communications Chemistry, 2025).

Target: T1, USP38 (UniProt Q8NB14)
T1 sequence (whole entry): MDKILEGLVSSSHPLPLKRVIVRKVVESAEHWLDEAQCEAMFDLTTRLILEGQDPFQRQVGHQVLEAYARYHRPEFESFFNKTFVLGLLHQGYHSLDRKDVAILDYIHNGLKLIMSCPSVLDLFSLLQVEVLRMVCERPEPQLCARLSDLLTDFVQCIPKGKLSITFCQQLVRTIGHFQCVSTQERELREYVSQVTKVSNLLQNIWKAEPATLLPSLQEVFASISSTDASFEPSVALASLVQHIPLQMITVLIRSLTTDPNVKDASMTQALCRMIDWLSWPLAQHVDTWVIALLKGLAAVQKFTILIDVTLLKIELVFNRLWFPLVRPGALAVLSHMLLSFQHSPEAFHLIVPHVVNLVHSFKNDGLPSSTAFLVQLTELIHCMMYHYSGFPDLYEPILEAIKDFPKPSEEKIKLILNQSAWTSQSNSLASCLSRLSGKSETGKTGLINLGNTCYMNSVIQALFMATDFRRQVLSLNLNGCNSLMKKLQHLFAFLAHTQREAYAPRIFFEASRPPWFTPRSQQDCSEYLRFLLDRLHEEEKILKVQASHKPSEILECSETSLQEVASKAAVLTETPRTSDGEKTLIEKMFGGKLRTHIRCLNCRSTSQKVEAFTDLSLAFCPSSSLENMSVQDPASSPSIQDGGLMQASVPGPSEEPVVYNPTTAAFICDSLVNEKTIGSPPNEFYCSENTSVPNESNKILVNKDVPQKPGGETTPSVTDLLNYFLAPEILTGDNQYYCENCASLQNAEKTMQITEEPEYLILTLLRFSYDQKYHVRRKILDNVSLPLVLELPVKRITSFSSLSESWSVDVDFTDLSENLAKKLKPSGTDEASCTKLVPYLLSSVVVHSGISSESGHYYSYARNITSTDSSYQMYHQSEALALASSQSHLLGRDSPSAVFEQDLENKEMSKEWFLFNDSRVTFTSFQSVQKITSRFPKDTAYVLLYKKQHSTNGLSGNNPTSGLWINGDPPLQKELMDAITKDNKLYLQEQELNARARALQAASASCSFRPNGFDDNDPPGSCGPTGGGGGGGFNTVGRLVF
Test: log2 ratio of Biotin-Ahx-Ub-VS probe labelling (compound/DMSO); higher = less target engagement, active = hit call of the paper (q ≤ 0.05, log2 ratio ≤ -1)
Conditions: treatment time: 3 h
Procedure, shortened: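 Average ratios of compound to vehicle were obtained by unpaired t-test. Beforehand, 495 µg samples of HEK293T lysate in buffer with protease inhibitors were treated in triplicate with compound over a concentration series or vehicle for 3 h, then with 0.5 µM final Biotin-Ahx-Ub-VS for 1 h. Labelled deubiquitinases were NeutrAvidin-enriched, digested and quantified label-free by diaPASEF LC-MS/MS in Spectronaut, normalised to the global median. Values are log2 and cover proteins with at least two unique peptides.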

Measured: log2 ratio of Biotin-Ahx-Ub-VS probe labelling

O=C(CCl)N[C@@H]1CCCc2ccccc21
inactive: compound concentration: 0.78uM -0.208 | compound concentration: 1.56uM -0.105 | compound concentration: 3.13uM -0.116 | compound concentration: 6.25uM -0.253 | compound concentration: 12.5uM -0.127 | compound concentration: 25uM -0.107 | compound concentration: 50uM -0.0917 | compound concentration: 100uM -0.166 | compound concentration: 200uM -0.233
